The values below come from PubChem BioAssay.

Assay [1] can be described thus: resazurin metabolic signal in HepG2 cells – cell-based, resazurin fluorescence, 24 h, PK04 Diversity Set, profiling panel (AID 1172). Further: test concentration not given here. The conditions noted are these: HepG2 viability, higher = more signal.
A short description of assay [2]: budding yeast growth changes without added modifier – OD600, strain BY4716, 24 h, basal condition, primary screen (AID 1173). The settings on record: S. cerevisiae BY4716 growth, OD600, 24 h; higher = more signal, called active from +8 up or from −8 down.
Assay [3] is described as follows: viability profiling in MM1S myeloma cells – cell-based, resazurin fluorescence, basal, 24 h, PK04 Diversity Set, profiling panel (AID 1174).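 Further: MM1S multiple myeloma cell line; test concentration not given here.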 The conditions noted are these: higher = more signal, called active from +8 up or from −8 down. On the technique in general: Alamar Blue is a resazurin reagent that responds to reducing activity.
In assay [4] the target is Dihydroorotate dehydrogenase (quinone), mitochondrial (Plasmodium falciparum (isolate 3D7)) (UniProt Q08210). Nature of the assay: inhibition of P. falciparum DHODH – biochemical, C-terminal His tag, absorbance 600 nm, primary screen (AID 1175).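 Further: recombinant parasite enzyme with a five histidine tag at its C terminus; test concentration not given here.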 The conditions noted are these: PfDHODH enzyme, DCIP absorbance 600 nm; higher = more signal, called active from +8 up or from −8 down.
Dihydroorotate dehydrogenase (quinone), mitochondrial (Plasmodium falciparum (isolate 3D7)), sequence (Q08210 whole entry, looked up): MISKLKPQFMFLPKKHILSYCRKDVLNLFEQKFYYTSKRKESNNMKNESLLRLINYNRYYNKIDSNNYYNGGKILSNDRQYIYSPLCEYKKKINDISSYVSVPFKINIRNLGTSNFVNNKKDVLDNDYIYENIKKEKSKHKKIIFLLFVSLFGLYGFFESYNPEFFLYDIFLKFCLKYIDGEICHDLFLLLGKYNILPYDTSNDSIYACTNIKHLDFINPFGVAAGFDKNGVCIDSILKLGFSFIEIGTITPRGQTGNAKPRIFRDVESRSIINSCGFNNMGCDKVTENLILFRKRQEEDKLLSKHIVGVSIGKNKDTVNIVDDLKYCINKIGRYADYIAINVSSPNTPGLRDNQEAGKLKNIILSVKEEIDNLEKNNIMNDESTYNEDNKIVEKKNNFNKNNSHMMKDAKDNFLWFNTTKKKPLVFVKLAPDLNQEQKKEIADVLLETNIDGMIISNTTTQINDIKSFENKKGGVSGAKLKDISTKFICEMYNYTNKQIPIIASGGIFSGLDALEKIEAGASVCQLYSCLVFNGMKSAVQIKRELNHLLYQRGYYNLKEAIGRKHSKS

Assay [5] can be described thus: inhibition of PAO1 biofilm formation – strain PAO1, LB-PBS medium, absorbance 600 nm, primary screen (AID 1176). Further: test concentration not given here. The conditions noted are these: P. aeruginosa PAO1 growth/biofilm, A600, 12 h; higher = more signal.
Assay [6] in a line: growth modulation of vineyard yeast isolate – strain RM11-1a, OD600, basal, 24 h, primary screen (AID 1177).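 Further: cultures grown under basal conditions with no added stressor; test concentration not given here.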 The settings on record: S. cerevisiae RM11-1a growth, OD600, 24 h; higher = more signal, called active from +8 up or from −8 down.
Assay [7] in a line: growth of efflux-deficient E. coli DRC39 – strain DRC39, OD650, 24 h, E. coli filamentation inducers, primary screen (AID 1178).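 Further: growth measured as culture turbidity by optical density at 650 nm; test concentration not given here.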 The conditions noted are these: E. coli DRC39 acrAB, higher = more signal, called active from +8 up or from −8 down.
Assay [8] can be described thus: growth of efflux-deficient E. coli DRC39 – strain DRC39, OD650, 48 h, E. coli filamentation inducers, primary screen (AID 1179).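 Further: screen aims at cell division blockers that make cells filament.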 The settings on record: E. coli DRC39 delta-acrAB growth, higher = more signal, called active from +8 up or from −8 down.
Assay [9] in a line: viability profiling in RPMI8226 myeloma cells – cell-based, resazurin fluorescence, basal, 24 h, PK04 Diversity Set, profiling panel (AID 1180).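 Further: RPMI8826 multiple myeloma cell line at 5000 cells per well; test concentration not given here.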 The settings on record: higher = more signal.
Assay [10] concerns the target E3 ubiquitin-protein ligase XIAP (Homo sapiens) (UniProt P98170). Nature of the assay: small molecules binding XIAP protein – biophysical, small-molecule microarray, fluorescence 635 nm, primary screen (AID 1181).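 Further: score merges 667 nm emission and signal to noise over triplicate slides.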 The settings on record: higher = more signal.

The source made the active and inactive calls. Unless noted, how the calls were made is not given here.

E3 ubiquitin-protein ligase XIAP (Homo sapiens), sequence (P98170 whole entry, looked up): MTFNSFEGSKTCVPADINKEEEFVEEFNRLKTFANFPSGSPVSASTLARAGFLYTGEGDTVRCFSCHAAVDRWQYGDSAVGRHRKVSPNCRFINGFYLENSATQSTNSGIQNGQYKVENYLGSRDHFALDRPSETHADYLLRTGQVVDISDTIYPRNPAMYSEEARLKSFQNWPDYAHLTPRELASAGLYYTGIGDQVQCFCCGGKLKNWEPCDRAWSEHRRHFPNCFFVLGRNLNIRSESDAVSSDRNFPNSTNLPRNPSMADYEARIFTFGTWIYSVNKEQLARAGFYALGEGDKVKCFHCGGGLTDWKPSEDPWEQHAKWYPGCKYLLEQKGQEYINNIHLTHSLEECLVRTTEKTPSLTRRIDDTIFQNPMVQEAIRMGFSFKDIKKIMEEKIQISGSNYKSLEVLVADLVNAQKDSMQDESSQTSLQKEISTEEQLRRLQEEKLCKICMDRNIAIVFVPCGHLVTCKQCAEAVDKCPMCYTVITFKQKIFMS

For `CC(=O)O[C@H]1C2=C(C(=O)[C@@H]3O[C@@H]31)[C@H]1C(C)O[C@@H]2[C@@]23C(=O)[C@@H]4O[C@@H]4[C@@H](O)C2=CO[C@H](C)[C@@H]13` (stereo not given in full), the z-score in assay [1] was 0.0072; in [2], 0.174 (inactive); in assay [3], -1.01 (inactive); in assay [5], -0.0812 (inactive); in assay [6], -0.2 (inactive); in [7], 0.223 (inactive). The figures for the z-score in assay [8] and in assay [9] were 0.186 (inactive) and -1.12, respectively. Also, the results for the composite z-score in [4] and in assay [10] were -0.0495 (inactive) and -0.0454, respectively.
On to `COc1ccc(-c2ccc3c(n2)CCCN3CC(O)CN2CCCc3nc(C)c(C)cc32)cc1` (stereo not given), for which the z-score is -0.671 in [1]; -1.75 (inactive) in assay [2]; -0.559 (inactive) in assay [3]; 0.274 (inactive) in assay [5]; -0.256 (inactive) in [6]; 0.975 (inactive) in assay [7]. Further, the z-score in [8] was 0.65 (inactive); in assay [9], -0.836. The composite z-score in assay [4] was 1.18 (inactive); in assay [10] it was 1.15.
With `C=CC[C@@H]1C=C[C@H](ON=Cc2ccc(C(=O)N3[C@H](c4ccc(C)cc4)[C@@H](C)CC[C@H]3C(=O)OC)cc2)[C@@H](CO)O1`, the z-score in assay [1] was 0.456; in assay [2], -0.0957 (inactive); in assay [3], -0.435 (inactive); in [5] it was 0.547 (inactive); in assay [6], 0.674 (inactive); in assay [7] it was 0.442 (inactive). Further, the values for the z-score in assay [8] and in assay [9] were 0.226 (inactive) and 0.0719, respectively. Besides, the figures for the composite z-score in assay [4] and in [10] were 0.16 (inactive) and -0.16, respectively.
In the case of `CC(C)NC(=O)[C@@]1(c2ccc([N+](=O)[O-])cc2)CC(=O)N(CC23CC4CC(CC(C4)C2)C3)[C@@H]1c1ccc(CO)cc1I`, the z-score in assay [1] is -3.37; in assay [2] it was -0.722 (inactive); in [3], -4.2 (inactive); in [5], 0.761 (inactive); in assay [6], 0.835 (inactive); in assay [7] it was -0.398 (inactive). Moreover, the z-score in assay [8] was -0.226 (inactive); in [9], -4.86. The values for the composite z-score in assay [4] and in [10] were -0.304 (inactive) and 0.0178, respectively.
With `COCCOC(=O)N1C(=O)[C@@]2(c3cc(C#Cc4ccc(OC)cc4)ccc31)[C@H](C(=O)N1CCN(c3ncccn3)CC1)[C@H]1C(=O)O[C@H](c3ccccc3)[C@H](c3ccccc3)N1[C@@H]2c1ccc(OCCO)cc1`, the z-score in assay [1] is 0.254; in [2], 1.89 (inactive); in [3], 0.468 (inactive); in [5], 3.21 (inactive); in assay [6] it was 3.06 (inactive); in assay [7], 0.178 (inactive). For the same compound, the z-score in [8] was -0.0435 (inactive); in [9] it was -0.0737. Also, the composite z-score is -1.62 (inactive) in [4] and -0.337 in [10].
Consider `O=C1[C@H]2[C@H]3[C@H](O)[C@H](O)CC(=NOCc4ccccc4)[C@H]3CC[C@H]2C(=O)N1c1ccc(F)cc1F`, for which the z-score in assay [1] is 1.15; in assay [2], -1.51 (inactive); in [3], -0.254 (inactive); in assay [5] it was 0.328 (inactive); in assay [6] it was -0.645 (inactive); in assay [7], 0.586 (inactive). In addition, the z-score in [8] was 0.535 (inactive); in [9], 1.28. Further, the composite z-score in [4] is -0.738 (inactive); in assay [10], 0.104.
As for `O=C1CCCC=C1C(O)CCOCc1ccccc1` (stereo not given), the z-score in assay [1] is 0.123; in [2], -1.76 (inactive); in [3], -0.43 (inactive); in assay [5], 0.602 (inactive); in assay [6], -0.735 (inactive); in [7] it was -0.88 (inactive). Moreover, the figures for the z-score in assay [8] and in assay [9] were -1.74 (inactive) and 0.104, respectively. In addition, the composite z-score in assay [4] is -0.0462 (inactive); in [10], -0.0525.
`O=C1C[C@@H](O)[C@@H](O)[C@@H]2[C@@H]3C(=O)N(c4cccc(Oc5ccccc5)c4)C(=O)[C@@H]3CC[C@@H]12`: the z-score is -0.165 in assay [1]; -0.208 (inactive) in assay [2]; 0.207 (inactive) in assay [3]; -0.708 (inactive) in [5]; -0.25 (inactive) in assay [6]; -0.65 (inactive) in assay [7]. Also, the z-score in assay [8] was -0.644 (inactive); in assay [9] it was -0.0298. The composite z-score in [4] is -0.453 (inactive); in assay [10], -0.102.
Take `COCCCNC(=O)[C@@]1(Sc2ccc(C)cc2)CC(=O)N(Cc2ccccc2)[C@@H]1c1ccc(CO)cc1I`: the z-score in assay [1] was 0.121; in assay [2], -3.62 (inactive); in [3], -2.46 (inactive); in [5], -0.549 (inactive); in [6] it was -1.02 (inactive); in [7] it was 0.283 (inactive). The z-score in [8] was 0.264 (inactive); in assay [9], -1.78. Moreover, the figures for the composite z-score in [4] and in [10] were -0.666 (inactive) and 0.106, respectively.
`C#CCCCON=C1C[C@@H](O)[C@@H](O)[C@@H]2[C@@H]3C(=O)N([C@@H](C)c4ccccc4)C(=O)[C@@H]3CC[C@H]12`: the z-score in [1] is -0.331; in assay [2], -1.27 (inactive); in [3] it was 0.8 (inactive); in [5], -0.389 (inactive); in assay [6], -1.35 (inactive); in [7] it was -0.0604 (inactive). In addition, the z-score is -0.12 (inactive) in assay [8] and 0.357 in [9]. The composite z-score in assay [4] was -2.87 (inactive); in [10], 0.0537.
As to `CS(=O)(=O)CCOC(=O)C1=CC(CCCO)=CC(c2cccs2)N(Cc2cccc(OC(F)(F)F)c2)C=C1C(=O)OCCS(C)(=O)=O` (stereo not given), the z-score in assay [1] was -0.746; in [2] it was -3.44 (inactive); in [3] it was -1.21 (inactive); in assay [5], 1.52 (inactive); in [6] it was 0.0788 (inactive); in [7] it was 0.596 (inactive). Further, the z-score in [8] was -0.0926 (inactive); in assay [9] it was -0.96. Also, the composite z-score is -0.407 (inactive) in assay [4] and -0.268 in assay [10].
Turning to `O=C1[C@H]2[C@H]3[C@H](O)[C@H](O)CC(=NOCc4ccccc4)[C@@H]3CC[C@H]2C(=O)N1C1CCCCC1`, the z-score is -0.116 in assay [1]; -3.16 (inactive) in assay [2]; -0.321 (inactive) in [3]; 1.29 (inactive) in assay [5]; 0.594 (inactive) in [6]; -0.315 (inactive) in [7]. Besides, the z-score in [8] was -0.881 (inactive); in [9], -0.456. Moreover, the composite z-score is 0.35 (inactive) in assay [4] and -0.144 in assay [10].
Regarding `COc1ccc([Si](C)(C)[C@@H]2[C@@H](CC(=O)N3CCC[C@H]3CO)O[C@]3(C(=O)N(Cc4cccc(N5CCC5=O)c4)c4ccccc43)[C@H]2C)cc1`, the z-score in assay [1] is -1.1; in assay [2], -0.0905 (inactive); in assay [3], -2.64 (inactive); in [5] it was 1.19 (inactive); in [6], 1.03 (inactive); in [7], 0.52 (inactive). Moreover, the values for the z-score in assay [8] and in assay [9] were 0.388 (inactive) and -3.51, respectively. The composite z-score is -3.15 (inactive) in [4] and -0.152 in assay [10].
